From PubChem BioAssay (Tox21)
Records with an inconclusive call do not appear. Calls of active or inactive are those of the source. Unless noted, the call rests on the fitted dose curve.

What was measured:
[1] = Nuclear factor erythroid 2-related factor 2/antioxidant responsive element (Nrf2/ARE) small molecule agonists: luciferase reporter gene qHTS assay in human keratinocytes (AID 1919969); further: nearly all actives have a fitted effect of over 35% in size
[2] = biological target: Gonadotropin-releasing hormone receptor (Homo sapiens) (UniProt P30968); assay: Human gonadotropin-releasing hormone receptor (GnRHR) small molecule agonists, calcium flux assay in GnRHR-HEK293 cells (AID 1920063); further: nearly all actives have a fitted effect of over 35% in size
Sequence of Gonadotropin-releasing hormone receptor (Homo sapiens) (P30968 whole entry, looked up): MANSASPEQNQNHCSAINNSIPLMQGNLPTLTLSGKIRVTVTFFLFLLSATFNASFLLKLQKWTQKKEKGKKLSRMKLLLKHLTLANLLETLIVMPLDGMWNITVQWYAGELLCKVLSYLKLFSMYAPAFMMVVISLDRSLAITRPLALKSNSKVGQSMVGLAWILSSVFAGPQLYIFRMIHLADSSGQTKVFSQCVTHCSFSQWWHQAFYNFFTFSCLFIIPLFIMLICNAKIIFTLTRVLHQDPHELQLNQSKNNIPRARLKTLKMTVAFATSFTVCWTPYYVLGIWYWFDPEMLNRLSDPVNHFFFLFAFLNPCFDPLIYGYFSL
Procedure, shortened: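 Tox21-format agonist screen using human GnRHR-expressing HEK293 cells and a fluorescent calcium dye; kinetic 3-min fluorescence reading after compound addition, 15-point concentration series run in triplicate.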

[3] = biological target: KiSS-1 receptor (Homo sapiens) (UniProt Q969F8); assay: Human kisspeptin (KISS1R) small molecule agonists, calcium flux assay in KISS1R-HEK293 cells (AID 1920064; active means well fitted activation curve with a large enough effect in the repeat runs)
Sequence of KiSS-1 receptor (Homo sapiens) (Q969F8 whole entry, looked up): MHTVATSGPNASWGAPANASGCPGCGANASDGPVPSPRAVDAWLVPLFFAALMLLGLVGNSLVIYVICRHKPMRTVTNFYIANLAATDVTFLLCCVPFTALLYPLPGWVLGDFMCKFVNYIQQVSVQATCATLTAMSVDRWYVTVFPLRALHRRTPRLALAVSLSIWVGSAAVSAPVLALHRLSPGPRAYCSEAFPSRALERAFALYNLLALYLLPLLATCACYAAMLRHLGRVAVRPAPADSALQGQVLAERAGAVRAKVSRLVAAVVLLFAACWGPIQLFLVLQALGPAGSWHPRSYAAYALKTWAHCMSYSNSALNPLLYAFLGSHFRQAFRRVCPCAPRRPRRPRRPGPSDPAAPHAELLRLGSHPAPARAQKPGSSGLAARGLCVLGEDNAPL
Procedure, shortened: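 Intracellular calcium mobilization in KISS1R-HEK293 cells was recorded by fluorescence (Ex/Em 480/540) for 3 min following compound addition to cells pre-loaded 1 h with calcium dye.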

[4] = G protein-coupled receptor (GPCR) small molecule agonists, calcium flux assay: HEK293 wild type cell line counter screen (AID 1920065)
Procedure, shortened: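 In this agonist-mode screen, ATP is the positive control and DMSO the vehicle. Cells grow 18 h before a 1 h dye incubation at 37 C; signal is taken at Ex/Em 480/540 over 3 min.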

[5] = p53 small molecule agonists, cell-based qHTS assay with human liver microsomes (AID 1963577);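 further: p53 response element beta-lactamase reporter cells with liver microsomes plus NADPH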
Procedure, shortened: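 16 h, 37 C exposure of p53RE-bla cells to compounds with human liver microsomes and NADPH (0.5 mg/mL final each); detection via LiveBLAzer mixture, 2 h dark at room temperature.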

[6] = p53 small molecule agonists, cell-based qHTS assay with rat liver microsomes (AID 1963578)
Procedure, shortened: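 With rat liver microsomes and NADPH present (0.5 mg/mL final each), p53RE-bla cells are treated with compound for 16 h at 37 C. LiveBLAzer detection mixture is then applied for 2 h at room temperature in the dark.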

[7] = p53 small molecule agonists, cell-based qHTS assay with human liver microsomes: qHTS cell viability counter screen (AID 1963579); further: nearly all actives have a fitted effect of over 45% in size
Procedure, shortened: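 In this multiplexed counter screen, the reporter plates were subsequently treated with CellTiter-Glo so that cell viability, reflected by luminescence, could be recorded for p53RE-bla cells dosed 16 h with compounds under microsomal activation (HLM and NADPH).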

[8] = p53 small molecule agonists, cell-based qHTS assay: qHTS cell viability counter screen (AID 1963581); further: nearly all actives have a fitted effect of over 45% in size
Procedure, shortened: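 Compounds are pinned onto HCT-116 p53RE-bla cells and left 16 h at 37 C. Following the reporter FRET read, ATP is quantified by CellTiter-Glo luminescence after 30 min at room temperature.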

[9] = p53 small molecule agonists, cell-based qHTS assay (AID 1963582; active means well fitted activation curve with a large enough effect in the signal ratio in the repeat runs, not every such curve was filed as active; the % refers to the signal ratio)
Procedure, shortened: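 Agonist activity was scored from beta-lactamase FRET fluorescence in p53RE-bla cells treated 16 h at 37 C with compounds in DMSO, substrate incubation being 2 h at room temperature.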

[10] = biological target: 5-hydroxytryptamine receptor 2A (Homo sapiens) (UniProt P28223); assay: 5-hydroxytryptamine receptor 2A (HTR2A) small molecule antagonists, cell-based qHTS assay (AID 1963586); further: nearly all actives have a fitted effect of over 45% in size
Sequence of 5-hydroxytryptamine receptor 2A (Homo sapiens) (P28223 whole entry, looked up): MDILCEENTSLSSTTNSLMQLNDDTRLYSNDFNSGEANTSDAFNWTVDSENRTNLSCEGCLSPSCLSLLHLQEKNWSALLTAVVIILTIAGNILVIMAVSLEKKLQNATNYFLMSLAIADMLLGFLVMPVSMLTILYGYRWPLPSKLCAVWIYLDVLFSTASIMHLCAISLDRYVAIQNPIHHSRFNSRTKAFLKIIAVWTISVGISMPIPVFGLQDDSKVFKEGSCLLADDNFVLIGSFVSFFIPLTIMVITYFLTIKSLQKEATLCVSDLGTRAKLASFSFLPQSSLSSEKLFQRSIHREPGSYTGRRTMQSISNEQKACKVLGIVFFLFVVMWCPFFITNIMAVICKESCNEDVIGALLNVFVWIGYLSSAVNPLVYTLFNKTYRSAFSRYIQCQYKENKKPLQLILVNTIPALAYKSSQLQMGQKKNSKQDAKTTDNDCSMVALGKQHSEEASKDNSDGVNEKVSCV
Procedure, shortened: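 Antagonist-mode intracellular calcium assay: DOI (4 nM) added after 5 min compound pre-incubation at room temperature to dye-loaded HTR2A-CHO cells. Fluorescence followed for 3 min, sampled every second.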

[11] = biological target: 5-hydroxytryptamine receptor 2A (Homo sapiens) (UniProt P28223); assay: 5-hydroxytryptamine receptor 2A (HTR2A) small molecule agonists, cell-based qHTS assay (AID 1963587); further: nearly all actives have a fitted effect of over 30% in size
Procedure, shortened: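 Kinetic calcium-flux fluorescence (2 min, 1 sec intervals) after compound addition in agonist mode. HTR2A-CHO cells were cultured 18 h, then dye-loaded 1 h at 37 C.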

[12] = biological target: Muscarinic acetylcholine receptor M1 (Homo sapiens) (UniProt P11229); assay: Cholinergic receptor muscarinic 1 (CHRM1) small molecule antagonists, cell-based qHTS assay (AID 1963588); further: nearly all actives have a fitted effect of over 40% in size
Sequence of Muscarinic acetylcholine receptor M1 (Homo sapiens) (P11229 whole entry, looked up): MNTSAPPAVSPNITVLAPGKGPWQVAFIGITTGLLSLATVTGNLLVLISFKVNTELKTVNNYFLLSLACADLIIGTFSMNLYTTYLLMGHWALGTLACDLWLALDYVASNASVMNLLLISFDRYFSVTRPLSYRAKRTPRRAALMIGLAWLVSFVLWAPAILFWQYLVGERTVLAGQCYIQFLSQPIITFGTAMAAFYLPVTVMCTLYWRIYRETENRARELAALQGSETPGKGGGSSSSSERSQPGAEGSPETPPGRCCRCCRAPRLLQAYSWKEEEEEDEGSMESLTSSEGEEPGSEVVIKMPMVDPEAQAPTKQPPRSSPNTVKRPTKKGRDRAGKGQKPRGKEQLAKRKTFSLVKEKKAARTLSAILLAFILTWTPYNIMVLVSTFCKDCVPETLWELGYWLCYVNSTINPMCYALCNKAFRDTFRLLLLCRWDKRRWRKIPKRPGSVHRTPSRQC
Procedure, shortened: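 CHRM1-CHO calcium-flux assay, antagonist mode. Cells were seeded 18 h, dye-loaded 1 h at 37 C and given compound for 5 min at RT, then acetylcholine was added at 50nM. FDSS fluorescence was read 3 min; 15 concentrations, three runs.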

[13] = biological target: Muscarinic acetylcholine receptor M1 (Homo sapiens) (UniProt P11229); assay: Cholinergic receptor muscarinic 1 (CHRM1) small molecule agonists, cell-based qHTS assay (AID 1963589); further: nearly all actives have a fitted effect of over 35% in size
Procedure, shortened: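 Stable CHRM1-CHO cells (human receptor) were incubated 18 h, dye-loaded for 1 h at 37 C and exposed to test compounds for agonist activity, with calcium-dependent fluorescence followed kinetically.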

[14] = cAMP Responsive Elements (CRE) small molecule antagonists, cell-based qHTS assay (AID 1963591; active means well fitted inhibition curve with a large enough effect in the signal ratio in the repeat runs, not every such curve was filed as active; the % refers to the signal ratio)
Procedure, shortened: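 qHTS in CRE-bla HEK 293T cells: compound in DMSO, then 0.25 uM NKH477 (final), 3 h at 37 °C/5% CO2; beta-lactamase FRET read-out after 2 h substrate incubation.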

[15] = biological target: Beta-2 adrenergic receptor (Homo sapiens) (UniProt P07550); assay: Adrenergic beta2 receptor (ADRB2) small molecule antagonists, cell-based qHTS assay (AID 1963592); further: series mostly up to about 92 µM; nearly all actives have a fitted effect of over 50% in size
Sequence of Beta-2 adrenergic receptor (Homo sapiens) (P07550 whole entry, looked up): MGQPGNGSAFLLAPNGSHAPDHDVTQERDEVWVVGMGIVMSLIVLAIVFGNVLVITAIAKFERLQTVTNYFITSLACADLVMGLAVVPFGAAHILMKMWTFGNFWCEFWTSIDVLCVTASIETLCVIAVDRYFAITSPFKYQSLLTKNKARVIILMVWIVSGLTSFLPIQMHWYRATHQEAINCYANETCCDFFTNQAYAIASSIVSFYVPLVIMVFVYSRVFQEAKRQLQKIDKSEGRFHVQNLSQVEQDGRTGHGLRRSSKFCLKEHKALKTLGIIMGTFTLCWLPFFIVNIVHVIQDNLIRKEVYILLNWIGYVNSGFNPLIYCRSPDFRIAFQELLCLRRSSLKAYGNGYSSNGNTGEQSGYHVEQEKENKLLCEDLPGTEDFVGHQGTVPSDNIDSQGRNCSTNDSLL
Procedure, shortened: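 Cells (CHO, stable ADRB2 overexpression) incubated 18-20hr at 37C; compounds added from DMSO; agonist mix (1nM isoproterenol, 100uM IBMX, 25uM Ro-20-1724) added; 0.5hr RT; d2-cAMP and anti-cAMP-cryptate added; 1hr RT; 665/615 nm read.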

[16] = biological target: Beta-2 adrenergic receptor (Homo sapiens) (UniProt P07550); assay: Adrenergic beta2 receptor (ADRB2) small molecule agonists, cell-based qHTS assay (AID 1963593);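 further: CHO cells stably overexpressing human ADRB2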
Procedure, shortened: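 CHO cells stably over-expressing ADRB2 were plated overnight at 37C, then dosed with compounds plus a stimulation mix containing 100uM IBMX and 25uM Ro-20-1724 for 0.5hr at room temperature. cAMP was measured by HTRF competition, 1hr.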

[17] = biological target: D(2) dopamine receptor (Homo sapiens) (UniProt P14416); assay: Dopamine D2 receptor (DRD2) small molecule agonists, cell-based qHTS assay (AID 1963594); further: nearly all actives have a fitted effect of over 35% in size
Sequence of D(2) dopamine receptor (Homo sapiens) (P14416 whole entry, looked up): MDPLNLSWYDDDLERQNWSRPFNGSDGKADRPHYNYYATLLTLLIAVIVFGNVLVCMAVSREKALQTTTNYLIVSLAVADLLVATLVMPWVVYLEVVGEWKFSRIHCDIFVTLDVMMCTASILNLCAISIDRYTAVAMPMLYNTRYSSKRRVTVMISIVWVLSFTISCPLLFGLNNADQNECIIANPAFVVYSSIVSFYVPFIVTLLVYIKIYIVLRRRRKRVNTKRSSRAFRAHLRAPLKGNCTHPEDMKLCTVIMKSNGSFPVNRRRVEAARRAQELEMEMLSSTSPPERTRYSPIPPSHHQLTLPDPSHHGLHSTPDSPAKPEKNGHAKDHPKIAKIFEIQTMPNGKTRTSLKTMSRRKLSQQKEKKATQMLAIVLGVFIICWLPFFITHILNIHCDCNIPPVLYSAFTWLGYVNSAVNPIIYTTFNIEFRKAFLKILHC
Procedure, shortened: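 cAMP accumulation in DRD2-HEK293 cells measured by HTRF after 1 h detection; compounds added 10 min before NKH477 (200nM […]) forskolin-analogue stimulation, 30 min at room temperature, with Ro20-1724 present at 0.1 mM final.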

[18] = biological target: D(2) dopamine receptor (Homo sapiens) (UniProt P14416); assay: Dopamine D2 receptor (DRD2) small molecule antagonists, cell-based qHTS assay (AID 1963595; active means well fitted inhibition curve with a large enough effect in the signal ratio in the repeat runs, with a control signal flat; the % refers to the signal ratio)
Procedure, shortened: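 DRD2-HEK293; 0.1 mM Ro20-1724; cpd 10 min RT; NKH477 200 nM + quinpirole 12 nM, 30 min RT; HTRF cAMP (cAMP-d2/anti-cAMP cryptate), 665/620 nm ratio after 1 h.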

[19] = p53 small molecule agonists, cell-based qHTS assay with rat liver microsomes: qHTS cell viability counter screen (AID 1963580); further: nearly all actives have a fitted effect of over 45% in size
Procedure, shortened: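 Intracellular ATP, by CellTiter-Glo luminescence, defines viability. HCT-116 p53RE-bla cells, 4,000 per well, were compound-treated in the presence of rat liver microsomes and NADPH for 16 h at 37 C.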

[20] = cAMP Responsive Elements (CRE) small molecule agonists, cell-based qHTS assay (AID 1963590)
Procedure, shortened: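 FRET-based beta-lactamase readout (LiveBLAzer B/G, 2 h RT) quantified CRE activation in HEK 293T CRE-bla cells after 3 h treatment with DMSO-dissolved compounds.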

Measured: Potency

COc1cc(OC)nc(O[C@H](C(=O)O)C(OC)(c2ccccc2)c2ccccc2)n1
not listed: [19] | [20]
inactive: all other assays above

O=C(O)/C=C/c1cnc[nH]1
not listed: [13] | [16] | [18] | [19] | [20]
inactive: all other assays above

CC12CCC(C(=O)C1=O)C2(C)C (stereo not given)
not listed: [9]
inactive: all other assays above

C/C=C/C(=O)C1=C(C)C=CCC1(C)C
not listed: [7] | [13]
inactive: all other assays above

CSc1ccc(C(=O)c2[nH]c(=O)[nH]c2C)cc1
not listed: [11]
inactive: all other assays above

COc1ccc(COC(C)=O)cc1
not listed: [5] | [6] | [9] | [20]
inactive: all other assays above

CC1(C)C(=O)N(Br)C(=O)N1Cl
not listed: [8] | [11] | [18]
inactive: all other assays above

COc1ccc(OC)c(C(O)CNC(=O)CN)c1 (stereo not given)
not listed: [5] | [6] | [7] | [12] | [19]
inactive: all other assays above

OC1OC[C@@H](O)[C@H](O)[C@H]1O (stereo not given in full)
not listed: [10]
inactive: all other assays above

NCCNCCO
not listed: [10] | [12]
inactive: all other assays above

CCOC(=O)c1cccc(N)c1
not listed: [11] | [12] | [17]
inactive: all other assays above

Cc1cc(C)c(C(=O)O)c(C)c1
not listed: [19]
inactive: all other assays above

CC[C@]12CCCN3CCc4c(n(c5ccccc45)[C@@](O)(C(=O)OC)C1)[C@@H]32
not listed: [8] | [9] | [10]
inactive: all other assays above

[O]=[Zr]
not listed: [11] | [19]
inactive: all other assays above
